Data reported in PubChem BioAssay AID504332 (National Center for Advancing Translational Sciences (NCATS), 2011).
Out of some 350,000 compounds screened, about 31,000 (8.9%) were called active. About 15% were inconclusive and are not listed. This is one part of a sample in which actives are shown more often than they occur. Values without a mark were called inactive. Calls follow the shape of the dose curve; as a rule, active = well fitted inhibition curve with a large enough effect; inconclusive = small, poorly fitted or top-dose-only effect; inactive = no such curve, though single readings can be large or run the other way.

Target: Histone-lysine N-methyltransferase EHMT2 (Homo sapiens) (UniProt Q96KQ7)
Assay: qHTS Assay for Inhibitors of Histone Lysine Methyltransferase G9a; also: nearly all actives have a fitted effect of over 75% in size
Settings: G9a H3K9 monomethylation, AlphaScreen, 2 h; series mostly up to 59 µM; activity, negative = inhibition: at the top concentration
Summary of the method: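 Methyltransferase reactions run at room temperature for 2 h (20 nM enzyme, 500 nM biotin-H3K9 peptide, 20 uM SAM) after a 15 min compound preincubation; product detected by AlphaScreen beads and anti-H3K9me1 antibody.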
% is scaled to controls: 0 for no effect and ±100 for the full control effect; potency is read from the fitted curve at half-maximal effect.

Histone-lysine N-methyltransferase EHMT2 (Homo sapiens), sequence (Q96KQ7 913-1193 limits assumed): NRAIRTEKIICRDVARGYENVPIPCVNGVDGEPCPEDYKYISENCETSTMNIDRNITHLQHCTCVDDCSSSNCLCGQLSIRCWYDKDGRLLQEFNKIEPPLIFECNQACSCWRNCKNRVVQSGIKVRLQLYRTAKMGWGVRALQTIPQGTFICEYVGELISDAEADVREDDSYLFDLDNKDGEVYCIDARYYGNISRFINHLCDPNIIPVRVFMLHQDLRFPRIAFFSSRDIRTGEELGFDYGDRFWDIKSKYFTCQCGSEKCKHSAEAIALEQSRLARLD

Row | SMILES | Potency | activity, negative = inhibition
1 | CCN1N=C(c2ccccc2)CCC1=O | – | 21.7% [at 0.501 µM]
2 | CC(C)=C(NC(=O)c1ccco1)C(=O)NCCc1nc2ccccc2[nH]1 | – | 6.16% [at 2.33 µM]
3 | Cc1ccc(-n2c(C)cc(/C=N/Nc3ccc([N+](=O)[O-])cn3)c2C)c(C)c1 | – | -11.9%
4 | O=C(O)C1CCCN1S(=O)(=O)c1ccc(Br)cc1 (configuration not stated) | – | -11.1% [at 0.501 µM]
5 | Cn1c(=O)cc(OCC(=O)N2CCN(c3ccccc3)CC2)c2ccccc21 | – | 3.66%
6 | O=[N+]([O-])c1cc(S(=O)(=O)N2CCCC2)ccc1NN=C1CCCC1 | – | 2.51%
7 | O=C(c1cccs1)N(C(=O)c1cccs1)c1ccccn1 | – | 2.68%
8 | CC1Cc2ccccc2N1CC(=O)Nc1ccc(S(N)(=O)=O)cc1 (configuration not stated) | – | -108%
9 | Cc1cccc(-c2nc(SCc3ccc(Br)cc3)n3[nH]c(=O)cc3n2)c1 | – | 46.9%
10 | CCOCc1nnc(NC(=O)CCS(=O)(=O)Cc2ccccc2)s1 | 79.4 µM (active) | –
11 | CCOc1ccc(-c2n[nH]c3c2C(c2ccccc2OC)N(c2ccc(Br)cc2)C3=O)cc1 (configuration not stated) | – | 3.64%
12 | COc1ccccc1CNC(=O)C(=O)NCC(c1cccs1)S(=O)(=O)c1cccs1 (configuration not stated) | – | 11.3%
13 | COc1ccc(S(=O)(=O)N2CCOCC2)cc1NC(=O)c1ccc(OCC(C)C)c(OC)c1 | – | 22.9% [at 2.33 µM]
14 | COc1ccc(C(=O)NC2=NCCS2)c(OC)c1 | – | 5.43% [at 12.7 µM]
15 | NC(=O)c1c(Nc2nc3c(F)cccc3s2)sc2c1CCCC2 | 2.82 µM (active) | –
16 | Cc1csc(NC(=O)NC2(C(F)(F)F)Oc3ccccc3O2)n1 | 2 µM (active) | –
17 | CC1(C(=O)NCCc2c[nH]c3ccccc23)C=CC2(CCCCC2)N1C(=O)c1ccccc1 (configuration not stated) | 79.4 µM (active) | –
18 | CN(C(=O)c1ccccn1)c1nnc(-c2ccccn2)s1 | 70.8 µM (active) | –
19 | Cc1ccc(-n2c(=O)c3cccnc3n2CC(=O)NCc2ccc(F)cc2)cc1C | – | 5.6%
20 | CCOc1ccc(OCC)c(NC(=O)C(NS(=O)(=O)c2ccc3c(c2)oc(=O)n3C)C(C)C)c1 (configuration not stated) | 56.2 µM (active) | –
21 | CCCCCn1c(CCCNC(=O)c2ccccc2OC)nc2ccccc21 | – | -4.32%
22 | O=C(CSc1ccc(-c2ccco2)nn1)NCc1ccc2c(c1)OCO2 | 31.6 µM (active) | –
23 | CCC(C)N(C(=O)COC(=O)c1nc(Cl)ccc1Cl)C1CCS(=O)(=O)C1 (configuration not stated) | – | -0.744% [at 0.501 µM]
24 | Cc1cc(=O)c2cc(C(=O)Nc3cccc(C)c3C)ccc2[nH]1 | – | -8.29%
25 | CC(C)COc1ccc(C(=O)OCC(=O)NCCC2=CCCCC2)cc1 | – | -4.08% [at 102 µM]

Row | SMILES | Potency | activity, negative = inhibition
26 | COc1ccc(/C=C2\SC(=O)N(CCC(=O)NCCCn3ccnc3)C2=O)cc1 | – | 8.95% [at 102 µM]
27 | CCn1c(SC)nc(O)c(C(c2ccc(OC)c(O)c2)c2c(O)nc(SC)n(CC)c2=O)c1=O | 10 µM (active) | –
28 | O=C(CSc1nnc(-c2ccco2)o1)NCC(=O)c1ccccc1 | – | 81.8%
29 | Cn1c(=O)c([N+](=O)[O-])c(Oc2ccccc2)c2ccccc21 | 39.8 µM (active) | –
30 | CCOc1ccc(C(=O)CCC(=O)Nc2ccncc2)cc1 | – | -14% [at 12.7 µM]
31 | Cc1ccccc1N1CC(C(=O)Nc2nnc(SCCC3OCCO3)s2)CC1=O (configuration not stated) | 25.1 µM (active) | –
32 | CCOC(=O)c1c(NC(C)=O)sc2c(O)c(Br)ccc12 | 1.58 µM (active) | –
33 | COc1cc(C)c(C)cc1S(=O)(=O)N1CCCc2ccccc21 | – | 87% [at 102 µM]
34 | O=C(Oc1ccc(C(=S)N2CCOCC2)cc1)c1ccc(F)cc1 | 35.5 µM (active) | –
35 | COc1ccc(C)cc1NC(=O)CN(C)S(=O)(=O)c1ccc2c(c1)n(C)c(=O)c(=O)n2C | – | 42.7% [at 102 µM]
36 | CCn1c2ccccc2c2nnc(SCC(=O)O)nc21 | 10 µM (active) | –
37 | CCc1cccc(C)c1NC(=S)N(CCCN1CCN(C)CC1)Cc1cccs1 | – | 112%
38 | O=C(Nc1ccccc1Br)c1cc(CN2CCCC2)on1 | – | -5.99%
39 | CCc1cccc(NC(=O)CCCN2C(=O)C(c3ccccc3)Oc3cccnc32)c1 (configuration not stated) | – | 26% [at 0.0925 µM]
40 | COc1ccc(NC(=O)c2ccc3nc(CCc4ccccc4)oc3c2)c(OC)c1 | – | 6.98%
41 | O=C(CNS(=O)(=O)c1ccc2c(c1)OCCCO2)N1CCN(c2ccc(F)cc2)CC1 | – | 24.8% [at 12.7 µM]
42 | COc1ccc(NC(=O)c2cc([N+](=O)[O-])ccc2NC(=O)CNC2CCCCC2C)c(OC)c1 (configuration not stated) | – | -24.2% [at 102 µM]
43 | O=C(NCCc1ccccc1)C(=O)NCC(c1ccco1)S(=O)(=O)c1ccccc1 (configuration not stated) | – | -6.5%
44 | CC(C)c1ccc(Cn2c(COc3ccccc3)nc3ccccc32)cc1 | – | 27.2%
45 | CCOC(=O)c1ccc2c(c1)N(Cc1cccc(OC)c1)C(=O)c1ccccc1S2(=O)=O | – | 8.77%
46 | Cc1ccc(S(=O)(=O)NNC(=O)/C=C/c2cccc(F)c2)cc1 | – | 10.6% [at 102 µM]
47 | CCOc1c(CNCc2ccc(C(=O)O)cc2)cccc1OC | – | -6.88% [at 102 µM]
48 | CCOC(=O)c1ccc(NC2=CC(c3ccc(OCC)cc3)N(c3ccc(C(=O)OCC)cc3)C2=O)cc1 (configuration not stated) | – | -41.8%
49 | CCC[C@H]1CCCC/C=C\CCCC(=O)OCCN1C(=O)OC(C)(C)C | – | 5.32% [at 2.33 µM]
50 | CCC(C)(C)NC(=O)C(c1ccc(OC)cc1)N(C(=O)CCC(=O)Nc1cc(C)on1)c1ccc(OC)cc1OC (configuration not stated) | – | -5.95% [at 102 µM]

Row | SMILES | Potency | activity, negative = inhibition
51 | COc1ccc(-c2cc(C(=O)N(C)Cc3ccccc3)c3ccccc3n2)cc1 | – | 18.4% [at 102 µM]
52 | CCSc1nc(C)c(CCOc2cccc(C)c2)c(=O)[nH]1 | – | -3.47%
53 | Nc1nnnn1/N=C/c1cccs1 | – | -13.1%
54 | COc1ccc(OC)c(NC(=O)C2CCCN(S(=O)(=O)c3ccc4c(c3)CCCC(=O)N4)C2)c1 (configuration not stated) | – | -27.3%
55 | Nc1nc(SCC(=O)NN(c2ccccc2)c2ccccc2)n[nH]1 | – | 8.39%
56 | O=C(c1ccc(-n2cnnn2)cc1)N1CCN(C(c2ccccc2)c2ccccc2)CC1 | – | 0.701%
57 | COc1ccc2sc(N(CCCN(C)C)C(=O)c3ccc(S(=O)(=O)N(C)C4CCCCC4)cc3)nc2c1 | – | -7.7% [at 2.33 µM]
58 | CCn1c(SCC(=O)Nc2ccc3c(c2)OCCO3)nnc1C(C)C | – | -11.6% [at 102 µM]
59 | CCOc1ccc(N(CC)C(=O)c2noc3c2COc2ccc(C)cc2-3)cc1 | – | 10.9%
60 | COc1cc2cc(CN(CCN3CCCC3)C(=O)Nc3ccccc3Cl)c(=O)[nH]c2cc1OC | 50.1 µM (active) | –
61 | COc1ccc(NC(=O)CSc2nc(SC)ns2)c(OC)c1 | – | -2.51% [at 102 µM]
62 | COc1ccccc1C1C(C(=O)N2CCCCC2)=C(C)Nc2nc3ccccc3n21 (configuration not stated) | – | -8.15%
63 | COC(=O)c1c(NC(=O)c2ccc(Cl)c(Cl)c2)sc2c1CCCC2 | – | -44.1%
64 | COc1ccc(S(=O)(=O)Nc2ccc3cn[nH]c3c2)cc1[N+](=O)[O-] | – | -20.9% [at 12.7 µM]
65 | CCn1c(CNC(=O)c2ccco2)nnc1SCC(=O)Nc1cccc(F)c1 | – | 11.1% [at 102 µM]
66 | C=CCC(NC(=O)Cc1ccccc1)C(=O)NCCC (configuration not stated) | – | 5.83% [at 0.501 µM]
67 | COc1ccc(NC(=O)CCN2C(=O)/C(=C/c3ccc4c(c3)OCO4)SC2=S)cc1 | – | 7.02% [at 12.7 µM]
68 | CC(C)NC(=O)C(=O)N/N=C/c1ccco1 | – | 4.44%
69 | CCN(C(=O)CSc1nnnn1-c1ccccc1OC)C1CCS(=O)(=O)C1 (configuration not stated) | – | -20.6% [at 102 µM]
70 | CCCN1CCN(CCCNC(=O)c2ccc3nc(Cc4ccccc4)oc3c2)CC1 | – | 4.53%
71 | CSc1ccc(CCNC(=O)c2cc(C)nc3c2c(C)nn3-c2cccc(F)c2)cc1 | – | -2.67%
72 | CC(=O)NN1C(=O)c2ccccc2NC1c1ccccc1 (configuration not stated) | – | 9% [at 102 µM]
73 | Cc1ccc(-n2ncc3c2CC(C)(C)CC3NC(=O)CCc2cnn(C)c2)cc1 (configuration not stated) | – | 12.4% [at 102 µM]
74 | COCCN(C(=O)CSCc1ccc(C)cc1)c1c(N)n(CC(C)C)c(=O)[nH]c1=O | – | 19% [at 12.7 µM]
75 | CCN1CCN(c2ccc(S(=O)(=O)N3CCCCC3)cc2NC(=O)c2cccc(NC(C)=O)c2)CC1 | 50.1 µM (active) | –

Row | SMILES | Potency | activity, negative = inhibition
76 | COc1ccccc1NC(=O)COC(=O)c1ccccc1SCC(=O)N1CCCC1 | – | -3.4%
77 | CCCN(CCC)S(=O)(=O)c1ccc(C(=O)Nc2sc3c(c2C(=O)OC)CCN(CC)C3)cc1 | – | -2.33%
78 | Cn1cccc1Cc1nnc(SCC(=O)NCCc2ccccc2)n1-c1ccc(F)cc1 | 56.2 µM (active) | –
79 | CCCCn1c(N)c(N(CCOC)C(=O)CSCC(=O)Nc2cccc(C)c2)c(=O)[nH]c1=O | – | 13.6%
80 | CCC1CCC2(CC1)NC(=O)N(CC(=O)Nc1ccc(OC)cc1)C2=O (configuration not stated) | – | 7.81% [at 0.501 µM]
81 | O=C(NCc1ccc2c(c1)CCN2C(=O)c1ccccc1)Nc1cc(F)ccc1F | – | -15.2%
82 | COc1c(C)cccc1C(=O)Nc1cc(Cl)ccc1N1CCOCC1 | – | -5.78% [at 12.7 µM]
83 | CCn1c(C)c(C)c2cc(C(=O)N3CCN(c4cccc(C)c4C)CC3)ccc21 | 39.8 µM (active) | –
84 | O=C(OCC(=O)c1c[nH]c2ccccc12)c1cccc(O)c1 | – | -89.6% [at 102 µM]
85 | COc1ccc(N2C(=O)c3cccc4cccc(c34)C2=O)nn1 | – | -3.86% [at 12.7 µM]
86 | COc1cccc(NC(=O)C2C(c3ccccc3)C2(Cl)Cl)c1 (configuration not stated) | – | 0.796% [at 0.501 µM]
87 | O=C(/C=C/c1ccccc1[N+](=O)[O-])NCC1CCCO1 (configuration not stated) | – | -4.67%
88 | CCN(C(=O)Cn1cc(S(=O)(=O)N2CCN(c3ccccc3F)CC2)c2ccccc2c1=O)c1ccc(C)c(C)c1 | – | -32.2%
89 | COc1ccc(C2CC(=O)Nc3c2c(=O)nc2c(C)cccn32)cc1OC (configuration not stated) | – | -13.1%
90 | Cc1nnc(SCC2=C(C(=O)O)N3C(=O)C(NC(=O)Cn4nc(C)c(Cl)c4C)C3SC2)s1 (configuration not stated) | 31.6 µM (active) | –
91 | Cc1cccc(Cn2c(=O)n(CCC(=O)NCCc3ccc(Cl)cc3)c(=O)c3sccc32)c1 | – | -34.7%
92 | Cc1cc(C)nc(S/C=C/C(=O)c2ccccc2)n1 | 22.4 µM (active) | –
93 | Cn1c(=O)c2c(ncn2CC(=O)Nc2cccc(C(F)(F)F)c2)n(C)c1=O | – | 27.9%
94 | COC(=O)c1scc(-c2ccc(C)cc2)c1S(=O)(=O)Nc1cc(Cl)c(OC)cc1OC | – | -21%
95 | COc1cccc(CNC(=O)CCc2nc(-c3ccc(C)cc3)no2)c1 | – | 20.6%
96 | CCOc1ccc(-c2nonc2NC(=O)c2oc3ccc(C)cc3c2C)cc1OCC | – | 10.3%
97 | Cc1cc2nc(C)n(CCCNC(=O)Nc3ccccc3)c2cc1C | – | 11.2%
